# CDC25B CDK2 inh – human CDC25B-CDK2/CyclinA binding inhibition; P30305+P24941; HTRF CDC25B-CDK2/CyclinA binding, anti-His/anti-Flag; stronger effect = higher value; z-score (concentration not given with the values); actives 0.72% (n = 94,000); AID 1259370; in the data active means z-score above about 3.2
# TAR Tat displ – HIV-1 TAR-Tat binding disruption | AID 1259389 | z-score (no concentration beside the values) | HIV-1 TAR RNA, Tat peptide displacement FRET; stronger effect = higher value | actives 0.6% (n = 100,000); active means z-score of 3 or more in at least 2 runs
# An asterisk follows results filed as active; x = no result given. In the library only some 0.93% were active in any assay of this set; here they are far more common.
SMILES,CDC25B CDK2 inh,TAR Tat displ
CN(C(=O)Cn1ncc2c1-c1ccccc1OC2)c1ccccc1Cl,-1.5,1.1
CCNC(=O)N(C)Cc1nc(-c2ccc(C)cc2)no1,-0.25,0.82
CN(C)S(=O)(=O)c1ccc(NC(=O)CSc2nccn2C)cc1,0.05,-0.1
O=C(O)c1ccccc1Sc1cc(C(=O)O)c(Sc2ccccc2C(=O)O)cc1C(=O)O,15*,x
O=C1CC(c2nc3ccccc3n2Cc2ccc(F)cc2)CN1Cc1ccccc1 (stereo unspecified),-1.9,-0.72
CCOC(=O)C1=C(C)Nc2nc(SCC(C)C)[nH]c(=O)c2C1c1cccc(F)c1 (stereo unspecified),-0.91,-0.96
COc1cccc(C2CC(=O)N3CN(Cc4ccccc4)CSC3=C2C#N)c1 (stereo unspecified),5.2*,-0.29
CCN(CC)CCCC(C)NC(=O)C(=O)c1c[nH]c2ccccc12 (stereo unspecified),-1.7,x
Cc1ccc(CNc2c(-c3ccc4c(c3)OCC(=O)N4)c(=O)c2=O)cc1,x,-1.7
O=C1C[C@@H](c2ccc(O)cc2)Oc2cc(O[C@@H]3O[C@H](CO)[C@@H](O)[C@H](O)[C@H]3O)cc(O)c21,x,3.2
CCCN(CCC)C(=O)c1sc2nc(C)nc(N3CCN(c4ccccn4)CC3)c2c1C,-2,x
O=c1c(O)c(-c2ccc(O)cc2O)oc2cc(O)cc(O)c12,-1.9,25*
CCCCCCCOC(=O)C1=C(C)Nc2nnnn2C1c1cccc(Br)c1 (stereo unspecified),1.1,-1.8
CCCCN(C)CCCNC(=O)C1=C(C)C(=O)OC12CCN(S(C)(=O)=O)CC2,x,-0.23
COc1cccc(C2CC(=O)N3CN(C)CSC3=C2C#N)c1OC (stereo unspecified),4.3*,-0.83
Cn1cc(S(=O)(=O)c2ccccc2)c(=O)c2cc(F)ccc21,-1.6,21*
C=CCSc1nc2c(c(=O)[nH]1)C(c1ccc(Cl)cc1)C(C(=O)OC)=C(C)N2 (stereo unspecified),-1.1,-0.21
COc1ccc(C2CC(=O)N3CN(c4ccc(Br)cc4)CSC3=C2C#N)cc1OC (stereo unspecified),5.6*,-0.65
Cc1ccccc1/C=C/c1nn2c(-c3ccoc3C)nnc2s1,-1.2,0.29
CC(C)(C)C1CCc2c(sc3nc(CCC(=O)N4CCC(C(N)=O)CC4)[nH]c(=O)c23)C1 (stereo unspecified),x,0.16
ON(Cc1ccccc1)Cc1ccccc1,-1.3,x
CSC1=NCCCN1S(=O)(=O)c1cc(Cl)c(Cl)cc1Cl,-2.5,x
O=C(NCCCO)Nc1ccc2snnc2c1,6.5*,1.5
CN(CCCNC(=O)C1CCCN(c2nn3c(=O)c4c(nc3s2)CCCC4)C1)C1CCCCC1 (stereo unspecified),x,1.3
O=C(CCCc1nnc2c(=O)n(-c3cccc(F)c3)ccn12)Nc1ccc(Br)cc1,x,1.5
SMILES,CDC25B CDK2 inh,TAR Tat displ
CC(CCc1ccccc1)NC(=O)C(C)n1ncn2c(cc3occc32)c1=O (stereo unspecified),2.2,0.39
O=C(Nc1sc2c(c1C(=O)NCc1ccco1)CCC2)c1csnn1,-0.63,9.3*
COc1ccc(NC(=O)C2Nc3ccccc3S(=O)(=O)N2)c(OC)c1 (stereo unspecified),x,-0.38
Cc1nc(Nc2ncc3c(n2)CC(c2ccco2)CC3=O)nc2ccccc12 (stereo unspecified),1.1,3.4
CCOC(=O)c1[nH]c2sc(C)c(C)c2c1N,3,-2.7
Cc1ccc(Cc2c(C)[nH]n(-c3nc4ccccc4[nH]3)c2=O)cc1,x,1.4
COC(=O)C1=C(C(=O)OC)SC(=C2C(=S)C(C)(C)Nc3ccc(OC)cc32)S1,-6.5,1.3
COc1cccc(-c2nc3c(c(=O)[nH]2)Cc2ccccc2O3)c1O,-0.88,1.9
O=S(=O)(NCC(c1ccco1)N1CCN(c2ccc(F)cc2)CC1)c1ccc(Cl)cc1 (stereo unspecified),x,1.4
Cc1ccc(-n2c(=O)c3ccccc3n(Cc3cc(=O)n4ccccc4n3)c2=O)cc1,-0.99,x
Cc1oc2ccc(NS(=O)(=O)c3ccccc3)cc2c1C(=O)O,-0.14,18*
C=C1c2c(Cl)ccc(O)c2C(O)=C2C(=O)[C@]3(O)C(O)=C(C(N)=O)C(=O)[C@@H](N(C)C)[C@@H]3[C@@H](O)[C@H]12,x,20*
Cc1nn(C(=O)c2ccccc2)c(C)c1Oc1ccc(Cl)cc1,-0.57,x
CC1(C(=O)O)NCCc2c1[nH]c1ccccc21 (stereo unspecified),10*,-2.2
COc1ccc(Nc2ncnc3sc(C(=O)O)c(C)c23)cc1OC,x,35*
CC1(C)Cc2ccccc2C(NC(=O)Nc2ccc(Cl)cc2)=C1C#N,-1.2,1.9
Cc1ccc2c(C)nc(Nc3nc4c(c(=O)[nH]3)CCC4)nc2c1,10*,x
O=C(Nc1cccc2nsnc12)c1cccc(-n2cnnc2)n1,x,14*
O=C(c1ccc(F)cc1)N1CCN(c2cc(=O)n3nc(-c4ccccc4)sc3n2)CC1,x,-0.46
CC12CN3CC(c4ccccc4)(CN(C1)C3c1ccccc1O)C2=O (stereo unspecified),-0.68,-1.3
O=C(Nc1nn2c(-c3ccccc3)nnc2s1)c1ccco1,-1.9,17*
CN1C(=O)CSc2ccc(NC(=O)Nc3cccnc3)cc21,19*,0.7
O=C(CCc1nc2sc3c(c2c(=O)[nH]1)CCCCC3)NC1CCCCC1,x,-0.45
Cc1csc2nc(COC(=O)c3ccc(Cl)cc3)cc(=O)n12,x,-0.71
CCc1ccc2ncc(S(=O)(=O)c3ccccc3)c(N3CCCC3)c2c1,9.1*,-2.5
SMILES,CDC25B CDK2 inh,TAR Tat displ
O=C(CN1C(=O)c2cccc3cccc1c23)NCc1ccccn1,-0.95,0.42
Cc1cc2nc(CSc3ccc(N)cc3)c(=O)[nH]c2cc1C,x,19*
O=c1[nH]c2ccc(NCc3ccc4c(c3)OCO4)cc2[nH]1,0.69,-1.9
Cc1ccc(CNC(=O)NCc2c(-n3cccc3)sc3c2CCCC3)cc1,-1.2,13*
CCN1CCN(c2cc(NC3CCCCC3)c3c4c(onc24)-c2ccccc2C3=O)CC1,-0.46,4.3*
O=C1CC(c2ccccc2)S(=O)(=O)c2ccccc2N1 (stereo unspecified),-0.44,1.3
CCOC(=O)c1c(C)oc2nc(C)nc(NCCC3=CCCCC3)c12,x,0.23
O=C(O)c1ccnc(-c2cc(C(=O)O)ccn2)c1,-0.69,x
COc1ccc(Cn2c(CO)cnc2SCc2ccccc2Cl)cc1,x,2.2
COC(=O)c1ccc(N2CSC3=C(C#N)C(c4ccc(F)cc4)CC(=O)N3C2)cc1 (stereo unspecified),6.6*,-0.31
O=C(CSc1nc2ncccc2[nH]1)N1CCc2ccccc2C1,15*,1.7
Oc1ccc(-c2nc(-c3cccs3)c(-c3cccs3)[nH]2)cc1,19*,-0.61
FC(F)(F)/C(=N\P(=S)(Nc1ccc(Cl)cc1)Nc1ccc(Cl)cc1)Nc1ccc(Cl)cc1,0.48,x
CNC(=O)c1cnc2sc(N3CCCC3)nn2c1=O,x,0.23
O=c1ccc(-c2ccc(S(=O)(=O)N3CCN(c4cccc(Cl)c4)CC3)s2)n[nH]1,x,-0.25

# Screens deposited in PubChem BioAssay by Center for Chemical Genomics, University of Michigan.
